In the library only some 11% were active in any assay of this set; here they are far more common.
Tau fibril FP = blocks human tau fibril formation measured by polarization | P10636 | K18 P301L tau heparin fibrillization, Alexa594 FP, 6 h | Potency, µM (doses to about 57.7 µM), for the others: at the highest dose activity, negative = inhibition, actives largely listed as inhibitors | hit rate 0.39% among 280,000 | AID 1468; note: potency is the fitted concentration of half-maximal effect; nearly all actives have a fitted effect of over 55% in size
Target sequence (P10636 561-689 P618L limits assumed): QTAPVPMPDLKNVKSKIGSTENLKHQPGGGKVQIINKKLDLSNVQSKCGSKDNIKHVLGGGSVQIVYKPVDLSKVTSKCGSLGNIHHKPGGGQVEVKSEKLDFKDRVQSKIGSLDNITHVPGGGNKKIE
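Compound effects on tau fibrillization are measured by Alexa 594 fluorescence polarization (ex 555, em 632 nm). K18 P301L tau is used at 15 uM with 0.24 uM labeled tracer, and 20 uM heparin induces aggregation over 6 hr at 37 C.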
FBPA coupling cs = counter-screen for Giardia aldolase inhibitors: coupling enzyme system; coupling enzyme system counterscreen, AmpLite Red fluorescence; activity change, negative = inhibition, % at 58.2 µM, hits read low; hit rate 0.67% among 290,000; AID 2472; in the data active = activity change below about -30%
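Fluorescence at 525 nm excitation and 598 nm emission measured inhibition of the coupled detection system without aldolase. Compounds (at 57.5 uM final) were preincubated 10 min at room temperature with coupling enzyme reagent before a 20 min substrate/AmpLite Red step.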
Tau fluor cs = counter-screen for tau fibril formation inhibitors; hit rate 0.93% among 280,000; Potency, µM (series often up to 57.7 µM), inactives show at the top dose activity change, negative = decrease; tau K18 P301L Alexa594 fluorescence, heparin fibrillization; note: potency is the fitted concentration of half-maximal effect; nearly all actives have a fitted effect of over 55% in size
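Human K18 P301L tau (15 uM unlabeled plus 0.24 uM Alexa 594-labeled, final) in 100 mM sodium acetate pH 7 was mixed with compound and 20 uM heparin and incubated 6 hr at 37 C.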
G9a block = blocks human histone lysine methyltransferase G9a; G9a H3K9 monomethylation, AlphaScreen, 2 h; Potency, µM (series often up to 102 µM), inactives show at the top dose activity, negative = inhibition, actives largely listed as inhibitors; hit rate 8.8% among 350,000; AID 504332; note: potency is the fitted concentration of half-maximal effect; nearly all actives have a fitted effect of over 75% in size
Target sequence (Q96KQ7 913-1193 limits assumed): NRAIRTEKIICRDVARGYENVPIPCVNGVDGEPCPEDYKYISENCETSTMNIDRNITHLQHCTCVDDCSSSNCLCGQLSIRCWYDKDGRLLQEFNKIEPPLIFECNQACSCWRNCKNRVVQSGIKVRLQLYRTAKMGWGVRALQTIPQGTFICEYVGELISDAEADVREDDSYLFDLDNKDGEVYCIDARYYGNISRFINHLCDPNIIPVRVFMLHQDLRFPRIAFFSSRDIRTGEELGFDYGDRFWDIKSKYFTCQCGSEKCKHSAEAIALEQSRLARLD
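Readings reflect AlphaScreen signal from monomethyl-H3K9 antibody detection. HMT at 20 nM; substrate b-H3K9 500 nM; cofactor SAM 20 uM; 2 h RT reaction; compounds tested as titrations in qHTS with 15 min preincubation.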
Tau fibril ThT = tau fibrillization inhibition (ThT binding); recombinant tau K18 P301L, heparin-induced fibrillization, ThT fluorescence; hit rate 2.1% among 270,000; AID 1460; Potency, µM (top dose mostly 57.4 µM), for the others: at the highest dose activity, negative = inhibition, hits mostly inhibitors; P10636; note: potency is the fitted concentration of half-maximal effect; nearly all actives have a fitted effect of over 55% in size
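ThT emission at 510 nm, taken 1 hr after adding 30 uM dye, quantifies aggregates formed when 20 uM heparin acts on human tau K18 P301L for 6 hr at 37 C.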
Sfp inh = inhibitors of Bacillus subtilis Sfp phosphopantetheinyl transferase. Potency, µM, for inactives: largest response in the series, negative = inhibition, usual class: inhibitors. Biochemical Sfp PPTase activity, qHTS. Q9F4F7. hit rate 3.5% among 310,000;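 note: the enzyme is Sfp with the accession as filed and its product quenches rhodamine fluorescence; potency is the fitted concentration of half-maximal effect; 0% = enzyme reaction without inhibitor and -100% = no enzyme wells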
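Step 1, compound plus 15 nM Sfp-PPTase, 15 min, room temperature. Step 2, add rhodamine-CoA (5 uM) and BHQ-2-YbbR (12.5 uM). Step 3, read 525/598 nm fluorescence at 0 and 30 min.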
Active calls of the source: *; ? = inconclusive; . = no result given; [ ] = dose if it differs, or a comment. Unless noted, calls come from the whole dose curve; as a rule, active = well fitted curve in the direction sought with a large enough effect; inconclusive = small, poorly fitted or top-dose-only effect, or another doubt; inactive = no such curve, though single readings can be large; an effect the other way counts as inactive or inconclusive. Unless noted, % is set by controls: 0 for no effect and ±100 for the full control effect.

SMILES	Tau fibril FP	FBPA coupling cs	Tau fluor cs	G9a block	Tau fibril ThT	Sfp inh
Cc1cc(C(=O)CNCc2ccco2)c(C)n1-c1ccc(F)cc1	-4.3%	-3.5	-1.7%	22.4µM*	-18.5%	-12.2%
COc1ccc(/C=N/NS(=O)(=O)c2ccc(F)cc2)cc1CN1CCSCC1	.	0.3	.	?	.	-17.5%
O=C(N/N=C/C=C/c1ccccc1)c1ccccn1	-3.9%	2.2	-3.6%	32.8%[59 µM]	?	-24.4%
CCC(=O)Nc1ccc(Cl)c(NC(=S)NC(C)=O)c1	2.0%	2.8	5.4%	28.2µM*	3.7%	-25.8%
CC(/C=N/n1c(-c2cc(C)[nH]n2)n[nH]c1=S)=C\c1ccco1	-5.9%	-0.2	-18.7%	.	?	14.1µM*
COc1ccccc1NS(=O)(=O)c1ccc2oc(SC)nc2c1	.	-0.3	.	4.9%	.	4.8%
Cc1ccc(N2CCCC2=O)cc1S(=O)(=O)N1CCOCC1	.	.	.	1.7%	.	10.9%
O=c1cc(-c2ccccc2)oc2cc(O)c(O)cc12	1.1%	0.7	?	?	?	-3.4%
O=[N+]([O-])c1cc(C=Nc2ccc3ccccc3c2)ccc1Br	3.5%	-4.7	-27.0%	10µM*	?	-7.0%
CCCCN1C(=O)/C(=C2\SC(N3CCOCC3)=NC2=O)c2ccccc21	.	2.4	.	-23.7%	.	23.9%
O=C(Nc1nc(-c2ccccc2)cs1)c1ccc(Br)o1	-8.0%	1.0	?	?	?	25.1µM*
CCc1ccc(OCC(=O)Nc2c(C(=O)c3ccccc3)oc3ccccc23)cc1	?	.	-17.6%	25.2%[59 µM]	-5.1%	.
O=C(O)CCNc1ccc2c(c1)OCCO2	?	-41.4*	-24.8%	?	?	50.1µM*
CC(C)N(C(=O)CSc1nc2ccccc2n1-c1ccccc1)C(C)C	2.8%	.	-11.8%	21.1%[0.0925 µM]	?	79.4µM*
COc1cc(OC)c(NC(=O)c2sc3nc4n(c(=O)c3c2C)CCCC4)cc1Cl	?	.	-12.4%	?	?	.
COc1cccc(Oc2cn[nH]c2-c2ccc(O)cc2O)c1	?	-11.3	?	-1.0%[12.7 µM]	-9.0%	10.7%
CCc1ccc(N2C(=O)CC(NNc3nc4ccccc4s3)C2=O)cc1 (stereo not given)	-5.3%	-3.6	-18.9%	14.1µM*	?	-11.7%
O=C1Nc2cccnc2Sc2ccccc21	-15.4%	-5.3	-12.2%	28.2µM*	-17.9%	-1.4%
COc1ccc(N2CCN(S(=O)(=O)c3ccc(OC)c(C(=O)N4CCOCC4)c3)CC2)cc1	.	0.3	.	44.7µM*	.	-0.6%
CCN(CC)c1ccc(/C=C(\C#N)c2nc(-c3cccs3)c(NC(C)=O)s2)cc1	?	-8.4	6.31µM*[quencher]	10µM*	?	?
Cc1ccc(-c2c3c(=O)n(C)c(=O)n(C)c3c3c(C(F)(F)F)nc4ccccc4n23)cc1	-11.5%	.	-19.0%	48.5%[59 µM]	-2.9%	.
Cc1ccc(C(C)C)c(OCCN)c1	1.4%	5.9	1.8%	?	-0.2%	-2.1%
COC(=O)C1=C(C)N(Cc2cccnc2)C(=O)/C1=C\c1sccc1C	2.6%	-0.9	-27.8%	.	14.1µM*	-22.0%
O=C1NCCN(Cc2ccoc2)C1CC(=O)N(CCO)Cc1ccccc1 (stereo not given)	-15.1%	0.2	6.9%	8.9%	2.0%	17.5%
Cc1cccc([C@@H]2C[C@H]3CN(Cc4cccc(Cl)c4)C(=O)[C@]34CCCN24)n1	-0.1%	1.5	10.3%	39.8µM*	-2.5%	-6.8%
Cc1ccccc1NCc1nc2ccccc2n1C	.	3.1	.	7.6%	.	12.4%
COc1ccc(/C=C2/SC(=S)N(Cc3ccccc3)C2=O)cc1O	.	-0.9	.	22.2%	.	-9.7%
